p97 inhibitor: inhibitors of human p97 ATPase. 220,000 compounds, 0.42% hits. recombinant p97 ATPase, Kinase-Glo ATP luminescence, 3 h. AID 1481. P55072. inhibition, % at 8 µM; in the data active = inhibition above about 15%;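 note: 0% = DMSO vehicle and 100% = wells lacking enzyme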
Target sequence (P55072 whole entry, looked up): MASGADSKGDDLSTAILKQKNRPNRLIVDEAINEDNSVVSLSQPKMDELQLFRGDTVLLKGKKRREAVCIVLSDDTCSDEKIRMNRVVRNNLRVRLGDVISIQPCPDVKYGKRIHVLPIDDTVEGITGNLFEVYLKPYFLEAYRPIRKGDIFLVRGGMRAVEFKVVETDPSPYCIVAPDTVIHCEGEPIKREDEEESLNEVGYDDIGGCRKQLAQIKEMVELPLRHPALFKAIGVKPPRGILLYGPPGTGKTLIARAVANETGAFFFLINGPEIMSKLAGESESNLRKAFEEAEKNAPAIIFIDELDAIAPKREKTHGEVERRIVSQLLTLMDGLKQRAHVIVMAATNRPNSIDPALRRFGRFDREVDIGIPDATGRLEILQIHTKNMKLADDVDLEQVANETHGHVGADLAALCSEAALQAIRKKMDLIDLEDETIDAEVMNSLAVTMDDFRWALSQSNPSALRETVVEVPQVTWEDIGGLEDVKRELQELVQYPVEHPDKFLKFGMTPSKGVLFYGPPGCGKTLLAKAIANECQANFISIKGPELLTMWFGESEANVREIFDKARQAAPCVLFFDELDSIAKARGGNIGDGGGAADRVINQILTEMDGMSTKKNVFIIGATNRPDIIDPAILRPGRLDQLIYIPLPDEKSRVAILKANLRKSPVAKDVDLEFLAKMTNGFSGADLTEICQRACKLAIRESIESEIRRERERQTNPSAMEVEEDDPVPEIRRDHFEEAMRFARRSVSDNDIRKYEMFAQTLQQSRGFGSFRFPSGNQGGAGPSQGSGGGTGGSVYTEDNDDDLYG
S1P3 antagonist: antagonists of human S1P3 receptor; Q99500; CHO S1P3 NFAT-BLA reporter, FRET fluorescence, antagonist mode; inhibition, % at 4.98 µM; 170,000 compounds, 0.27% hits; AID 485;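 active = inhibition above the plate cutoff, the mean inhibition of test wells on that plate plus 3 SD, cut at about 28% in these data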;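 note: cells challenged with S1P at its EC80 of 0.8 µM; blue over green emission ratio from cleaved BLA substrate after 4 h stimulation; 0% = S1P-stimulated wells and 100% = unstimulated DMSO-only wells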
TbHK1 inh: blocks Trypanosoma brucei hexokinase 1 activity. 220,000 compounds, 0.11% hits. recombinant TbHK1, G6PDH-coupled NADH A340. inhibition, % at 10 µM;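 active = inhibition of 50% or more in the single-dose primary screen; inactive = inhibition below 50%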
G6PDH counter: inhibits Leuconostoc G6PDH, flagging false hits in G6PDH-based assays | 200,000 compounds, 0.12% hits | AID 1020 | inhibition, % at 5 µM | Purified L. mesenteroides G6PDH, diaphorase/resazurin coupled fluorescence, 45 min; in the data active = inhibition above about 50%
Redox H2O2 prof: compounds producing H2O2 with reducing agent – biochemical, NIH compound library profiling, artefact control for MLSCN library redox annotation, primary screen | DTT-dependent redox cycling H2O2, phenol red/HRP absorbance; 100% = 100 µM peroxide control, 0% = buffer | 200,000 compounds, 0.03% hits | activation, % at 10 µM;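 active = activation of at least 50% relative to the plate's high and low controls in the primary single-dose screen; inactive = activation below 50%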;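 note: compound incubated with DTT at 0.8 mM final as the reducing agent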
Starred values were filed as active, the others as inactive; . = not tested or not shown. A selection: hits, their analogues and other compounds. The true share with any hit is near 0.84%.

SMILES | p97 inhibitor | S1P3 antagonist | TbHK1 inh | G6PDH counter | Redox H2O2 prof
O/N=C(/CCc1ccccc1)C1(O)CCCCC1 | -7 | . | -1 | 3 | 0
Cc1cccc(S(=O)(=O)C(C#N)c2nc3ccccc3nc2N2CCCC2)c1 (configuration not stated) | 20* | 0 | -7 | 8 | -1
O=C(NC1(O)C(=O)c2ccccc2C1=O)c1ccccc1 | 9 | -22 | 3 | -19 | 0
Oc1ccc(/C=N/Nc2cc(N3CCCC3)nc(N3CCCC3)n2)cc1 | 1 | . | -10 | 52* | -8
Cc1cccc(NC(=O)c2ccco2)c1C(=O)O | 8 | -7 | -6 | . | .
OCCCNC(=S)Nc1ccc2nc(-c3ccccn3)c(-c3ccccn3)nc2c1 | 5 | . | -20 | 52* | 3
Cn1c(=O)c2c(nc(NCc3ccccc3)n2Cc2ccc(F)cc2)n(C)c1=O | -1 | 15 | -11 | 0 | -1
Oc1ccc(C=Nc2ccc3ncccc3c2)c(O)c1 | 11 | . | -51 | 56* | -1
CCOC(=O)c1c(NC(=O)c2nn(CC)cc2Br)c(C#N)cn1-c1ccccc1 | -5 | 59* | -5 | -6 | -1
O=C(Cc1ccccc1)N/N=C/c1ccc2cccc(O)c2n1 | 5 | -8 | -12 | 56* | 0
COc1ccc(-c2nc(-c3ccccc3OC)no2)cc1OC | -6 | 54* | -5 | 12 | 1
O=C(CSc1nnnn1C1CC2CCC1C2)Nc1ccnc2ccccc12 (configuration not stated) | 1 | 64* | 0 | 13 | -1
CCOC(=O)c1c(C)oc2c1c(C=NCCC(=O)O)c(O)c1ccccc12 | 0 | -1 | -15 | 52* | 0
O=C1OCC2=C1C(c1ccc(F)cc1)c1cc3c(cc1N2)OCCO3 (configuration not stated) | 1 | 35* | -4 | 1 | 0
Cc1nnc(NC(=O)CSc2nnc(Cc3cccn3C)n2-c2cccc(C(F)(F)F)c2)s1 | 1 | 88* | -12 | -15 | -1
CC1=CC(=O)c2c(O)ccc(O)c2C1=O | 14 | -8 | 8 | 58* | 1
Cc1onc(-c2c(Cl)cccc2Cl)c1C(=O)O/N=C(\C#N)c1ccccc1 | 15* | -13 | -4 | . | .
O=C(NCC(O)CO)c1ccc2[nH]c3ccccc3c2c1 (configuration not stated) | 9 | . | -4 | 6 | 1
COc1ccc(N(CC(=O)NN=C2CCCCCCC2)S(=O)(=O)c2ccccc2)cc1Cl | -1 | . | 2 | 3 | 0
COC(=O)C1=C(N)Oc2cc(C)n(C)c(=O)c2C1c1ccc(Cl)cc1 (configuration not stated) | 2 | 71* | 0 | 3 | -2
CCc1c(C)sc2nc3c(C(=O)N4CCOCC4)cc(C(=O)c4ccccc4O)cn3c(=O)c12 | -2 | -5 | -9 | 2 | 1
O=[N+]([O-])c1cc(Cl)c(O)c2ncccc12 | 5 | -18 | 9 | 59* | -2
CCOC(=O)c1c(C)[nH]c(C(=O)COC(=O)CCS(=O)(=O)c2ccc(C)cc2)c1C | 2 | 0 | 24 | 3 | .
CCCCOc1ccc(S(=O)(=O)Nc2cc(OC)ccc2OC)cc1 | -1 | 55* | 12 | 1 | 0
CC(=O)c1c(C)nc2cc(Cl)ccc2c1N | 3 | -34 | -10 | 3 | 10
SMILES | p97 inhibitor | S1P3 antagonist | TbHK1 inh | G6PDH counter | Redox H2O2 prof
Cc1nn(C)c(Cl)c1C(=O)NCC(=O)O | 5 | -13 | -1 | -2 | -1
Cc1ccc(F)cc1S(=O)(=O)NCc1ccc(N2CCN(C)CC2)cc1 | -5 | 3 | 0 | . | .
Cc1ccc(OCC(=O)N2CCc3ccccc32)c([N+](=O)[O-])n1 | 3 | -3 | -6 | 4 | 0
COn1c(C)c(C)c2c3nonc3ccc21 | 19* | -8 | -13 | . | .
CCOC(=O)c1sc(NC(=O)Cc2ccc(F)cc2)nc1C | 3 | 1 | -4 | 7 | 0
O=C(O)c1ccccc1SCC(=O)N1CCCCC1 | 4 | -31 | 1 | -7 | 2
COc1ccc(N2CCCn3c2nc2c3c(=O)n(Cc3ccccc3)c(=O)n2C)c(OC)c1 | 0 | -3 | -6 | 11 | 0
CN(CCCNC(=O)C1CCN(S(=O)(=O)c2cccc3nsnc23)CC1)Cc1ccccc1 | -4 | -16 | 58* | 4 | 0
Cc1ccc(S(=O)(=O)NCC(=O)OC2CCOC2=O)cc1 (configuration not stated) | 3 | 15 | 4 | 3 | 2
Cn1c(N)c(C(=O)CSc2nnc(-c3ccccc3F)n2N)c(=O)n(C)c1=O | 6 | 5 | -3 | . | .
O=c1cc(-c2ccccc2)[nH]n1-c1nc2ccccc2[nH]1 | -2 | -8 | -2 | 22 | 1
COc1ccc(CNC(=O)C(c2ccncc2)N(C(=O)Cc2cccs2)c2cccc(C)c2)cc1 (configuration not stated) | -1 | . | -3 | 4 | -2
Cc1cc(=O)n(-c2ccc(O)cc2)[nH]1 | 21* | -5 | 7 | 4 | 0
COc1ccc(S(=O)(=O)Nc2cc(Sc3ncn[nH]3)c(O)c3ccccc23)cc1 | 31* | . | 15 | 54* | 1
O=[N+]([O-])c1ccc(O)c2ncccc12 | 7 | -11 | 11 | 66* | 0
Cc1ccc(/C=N/Nc2nc(N3CCOCC3)nc(N3CCOCC3)n2)o1 | 0 | 5 | -31 | 0 | -2
C=CCC(=O)NC(C)c1cnn(-c2ccccc2C)c1C (configuration not stated) | 3 | -11 | 2 | 4 | 0
CCN(CC)S(=O)(=O)c1cccc(-c2nnc(SCC(=O)N3CCC(C(=O)O)CC3)n2N)c1 | 5 | -9 | -3 | 3 | 0
CC(C)(C)C(=O)Nc1nnc(SCC(=O)NCc2cccs2)s1 | 4 | . | -1 | 2 | 0
O=c1/c(=C\c2cc([N+](=O)[O-])cc([N+](=O)[O-])c2O)sc2nc3ccccc3n12 | 7 | -8 | 60* | -3 | -1
CCCCCCCCCCCCCCCC[n+]1ccc(C(N)=O)cc1 | -2 | -9 | 64* | -9 | 0
CN(C)NC(=S)Nc1ccc2nc(-c3ccccn3)c(-c3ccccn3)nc2c1 | 2 | . | -20 | -27 | -3
C=CCOC(=O)c1[nH]c2c(c1C)C(=O)CC(c1cc(OC)c(OC)c(OC)c1)C2 (configuration not stated) | -8 | 0 | 3 | -17 | -2
CCOC(=O)c1c(NC(=O)C2C3CCC(O3)C2C(=O)O)sc(C)c1-c1ccc(C)cc1 (configuration not stated) | 2 | . | -1 | -1 | -1
O=C(N/N=C/c1ccc(-c2ccc(S(=O)(=O)Nc3ncccn3)cc2)o1)c1cc2ccccc2cc1O | 15* | . | -36 | 17 | 0
CCC(CC)C(=O)Nc1cccc(C(=O)Nc2nnc(C)s2)c1 | 1 | -25 | -13 | 14 | 0
CC(=O)C1C(c2ccc(O)cc2)NC(=O)NC1(O)C(F)(F)F (configuration not stated) | . | -26 | -8 | . | .
